Test results reported in PubChem BioAssay (NCI).
The panel holds about 83,000 compounds, 20% with a hit somewhere; the sample as a whole holds those more often.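 Cell lines were cultured in 96-well plates, exposed to a single compound concentration, and assessed for percent growth 48 hours later.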 A number with no mark means an inactive call. The source made the active and inactive calls. The calls were made as follows: active = growth percent below 10; inactive = the rest.

How the values were obtained:
Assay in all cases: NCI-60 one-dose screen, 48 h (100 = growth as untreated, 0 = no growth, -100 = all killed)
Settings in all cases: 10 µM unless noted
SK-MEL-2 melanoma = test system: SK-MEL-2 melanoma
EKVX NSCLC = test system: EKVX NSCLC
SN12C renal = test system: SN12C renal
UO-31 renal = test system: UO-31 renal
TK-10 renal = test system: TK-10 renal
ACHN renal = test system: ACHN renal
CAKI-1 renal = test system: CAKI-1 renal
A498 renal = test system: A498 renal
CCRF-CEM leukemia = test system: CCRF-CEM leukemia
MOLT-4 leukemia = test system: MOLT-4 leukemia
SR leukemia = test system: SR leukemia
RPMI-8226 leukemia = test system: RPMI-8226 leukemia
OVCAR-8 ovarian = test system: OVCAR-8 ovarian
OVCAR-5 ovarian = test system: OVCAR-5 ovarian
OVCAR-4 ovarian = test system: OVCAR-4 ovarian
SK-OV-3 ovarian = test system: SK-OV-3 ovarian
IGROV1 ovarian = test system: IGROV1 ovarian
OVCAR-3 ovarian = test system: OVCAR-3 ovarian
HS 578T breast = test system: HS 578T breast
NCI/ADR-RES ovarian = test system: NCI/ADR-RES ovarian

Compound | growth (SK-MEL-2 melanoma) | growth (EKVX NSCLC) | growth (SN12C renal) | growth (UO-31 renal) | growth (TK-10 renal) | growth (ACHN renal) | growth (CAKI-1 renal) | growth (A498 renal) | growth (CCRF-CEM leukemia) | growth (MOLT-4 leukemia) | growth (SR leukemia) | growth (RPMI-8226 leukemia) | growth (OVCAR-8 ovarian) | growth (OVCAR-5 ovarian) | growth (OVCAR-4 ovarian) | growth (SK-OV-3 ovarian) | growth (IGROV1 ovarian) | growth (OVCAR-3 ovarian) | growth (HS 578T breast) | growth (NCI/ADR-RES ovarian) [%]
Fc1ccc(C2CC(c3cccc(Nc4ccncc4)c3)=NN2c2cc(Cl)cc(Cl)c2)cc1 (stereo not given) | 105% | 80% | 72% | 47.6% | 74.8% | 43.3% | 31.1% | 94.5% | 0.277% (active) | 1.57% (active) | 2.89% (active) | 20.9% | -18.3% (active) | 87.5% | 15.8% | 83.3% | 25.1% | 62.1% | 57.8% | 
CN1CCN(CCCOc2ccc3ncnc(Nc4ccc(Oc5cccc(C(F)(F)F)c5)c(Cl)c4)c3c2)CC1 | 40.3% | 36.6% | 27.1% | 20.1% | 19.3% | -37.5% (active) | 0.55% (active) | 63.1% | -9.94% (active) | 3.44% (active) | 4.03% (active) | -21.6% (active) | 24.6% | 5.84% (active) | 2.72% (active) | 21.4% | -53.7% (active) | 30.2% | 26.8% | 34.8
CN1CCN(c2c(F)cc(NC3=C(Cl)C(=O)c4ncccc4C3=O)cc2F)CC1 | 99.2% | 91% | 84.2% | 34.3% | 66.9% | -63% (active) | 62.2% | 88.1% | 5.66% (active) | 0.45% (active) | 4.88% (active) | 67.1% | 78.1% | 105% | -87.8% (active) | 101% | 57.4% | -28% (active) | 97.2% | 89.7
O=C(N/N=C/c1cccnc1)c1ccccc1Nc1cccc(C(F)(F)F)c1 | 101% | 89.2% | 159% | 76.4% | 97.2% | 100% | 79.6% | 75.6% | -52.4% (active) | 62.7% | -15.3% (active) | 71.1% | 83.1% | 96.4% | 70.3% | 80.3% | 91.4% | 75.4% | 100% | 79
CN1CCN(C(=O)[C@]2(C)CC[C@]3(C)CC[C@]4(C)C(=CC(=O)[C@@H]5[C@@]6(C)CCC(=O)NC(C)(C)[C@@H]6CC[C@]54C)[C@@H]3C2)CC1 | 100% | 93.9% | 90.4% | 71.8% | 105% | 108% | 95.8% | 102% | 93.2% | 85.6% | 77.6% | 99.7% | 99.8% | 110% | 92.1% | 91% | 99.9% | 101% | 88.1% | 96.6
Nc1nc(N)nc(NCc2ccccc2)n1 | 112% | 99.3% | 98.4% | 91.1% | 95.8% | 106% | 99.7% | 105% | 109% | 95.4% | 89% | 107% | 117% | 103% | 128% | 115% | 109% | 105% | 120% | 
COc1ccc(C(=O)c2cc3c(N)c(C(=O)Nc4ccc(Br)cc4)sc3nc2C)cc1 | 74.4% | 83.1% | 84.4% | 72.3% | 98.8% | 65.5% | 62.5% | 83.9% | 88.5% | 91.2% | 51.5% | 77% | 37.2% | 88% | 0.804% (active) | 62.1% | 85.9% | 65.4% | 32.3% | 
COc1cc(C2CC(c3cccc(Nc4ccncc4)c3)=NN2c2ccccc2)cc(OC)c1OC (stereo not given) | 83.1% | 71.2% | 62.5% | 53.3% | 82.8% | 65.6% | 43.6% | 74.9% | 6.7% (active) | 1.73% (active) | 2.93% (active) | 7.32% (active) | 66.6% | 89.3% | 41.2% | 74% | 55% | 56.2% | 64.2% | 66.3
CCCCCCCCCCN=C(N)N=C(N)N | 75.8% | 38.8% | 9.21% (active) | 43.1% | 40.8% | 40.1% | 43.4% | 54.9% | 35.7% | 30.8% | 37.8% | 34.8% | 43.5% | 64.1% | 44.9% | 52.3% | 12.1% | 41.9% | 55% | 79.5
O=C(CN1CCOCC1)Nc1ccc2ncnc(Nc3ccc(OCc4cccc(F)c4)c(Cl)c3)c2c1 | 88.1% | 25.1% | 48.1% | 30.7% | 37.8% | 24.5% | 45.8% | 28% | 66.7% | 47.9% | 64.3% | 44.7% | 63.1% | 69.2% | 72% | 6.86% (active) | 23.2% | 58% | 100% | 
CN1CCN(c2cc(F)c(NC3=C(Cl)C(=O)c4ncccc4C3=O)c(F)c2)CC1 | -49.6% (active) | -82.7% (active) | -97.5% (active) | -100% (active) | 8.46% (active) | -93.1% (active) | -85.6% (active) | 80.1% | -18.2% (active) | -22.7% (active) | -0.813% (active) | -20.7% (active) | 1.95% (active) | -59.8% (active) | -99.2% (active) | 82.7% | -90.4% (active) | -98.2% (active) | -16.5% (active) | 37.9
COc1cc(-c2nc3occn3c2-c2ccnc(NCCNS(=O)(=O)c3ccc(Cl)cc3)n2)ccc1F | 71.9% | 78.1% | 71.5% | 36.4% | 89% | 77.7% | 60.9% | 62.3% | 60.9% | 54% | 71.9% | 48.8% | 85.4% | 118% | 78.6% | 67.3% | 64.6% | 114% | 77.8% | 82.2
CC(=O)Nc1ccc(S(=O)(=O)NC2CCCCC2)cc1 | 108% | 95.2% | 91% | 85.2% | 90.2% | 91.7% | 98.5% | 64.3% | 96.3% | 101% | 99% | 94.3% | 101% | 93.9% | 113% | 97.3% | 103% | 110% | 92.7% | 99.7
COc1ccc(/C=C/c2n[nH]c3ccc(N4CCOC4=O)cc23)cc1 | 11.7% | 8.71% (active) | 24% | -45.7% (active) | -9.71% (active) | 6.86% (active) | 4.59% (active) | -19.6% (active) | -17% (active) | 4.38% (active) | 2.85% (active) | -14.9% (active) | 19.3% | 14.1% | 40% | 25.2% | 8.62% (active) | 4.56% (active) | 2.93% (active) | 15.6
COc1ccccc1Nc1cc(O)c2c(=O)cc(-c3ccccc3)oc2c1 | 13.7% | 57.4% | 36.6% | 46.6% | 66.3% | 50.8% | 41.3% | 11.6% | 7.29% (active) | 25.9% | 5.75% (active) | 16.4% | 32.4% | 78.1% | 65.6% | 50.7% | 51.4% | 5.9% (active) | 45.6% | 
O=S(=O)(NCCCNc1nccc(-c2c(-c3ccccc3)nc3occn23)n1)c1ccc(Cl)cc1 | 88.3% | 89.1% | 68.2% | 44.4% | 102% | 58.3% | 62% | 83.1% | 75.5% | 68.1% | 60.9% | 71.2% | 74.4% | 127% | 103% | 83% | 75.7% | 104% | 96.7% | 87.8
